Laboratory results taken from PubChem BioAssay (NCATS).
Inconclusive results are not listed. Entries that show only a call come without a potency. Calls of active or inactive are those of the source. The call rests on the fitted dose curve; in most records, active means well fitted inhibition curve with a large enough effect; inconclusive means small, poorly fitted or top-dose-only effect; inactive means flat fitted curve, though single readings scatter.

Experiments:
Experiment in all cases: qHTS profiling for inhibitors of Plasmodium falciparum proliferation (AID 504749); further: nearly all actives have a fitted effect of over 60% in size
Details in all cases: P. falciparum in erythrocytes, SYBR Green DNA, 72 h; series mostly up to 28.7 µM
CP247 = test system: CP247
Procedure, shortened: (§1)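 Readout was DNA-dye fluorescence from lysed cultures, ex 485/em 535 nm. Parasitized red cells had grown 72 h with compound; data scaled between 0.29 uM artemisinin and DMSO wells and corrected using vehicle-only plates.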

CP250 = test system: CP250
Procedure, shortened: as §1

CP252 = test system: CP252
Procedure, shortened: as §1

CP265 = test system: CP265
Procedure, shortened: as §1

CP297 = test system: CP297
Procedure, shortened: as §1

CP315 = test system: CP315
Procedure, shortened: as §1

CP329 = test system: CP329
Procedure, shortened: as §1

DFO2036 = test system: DFO2036
Procedure, shortened: as §1

CP256 = test system: CP256
Procedure, shortened: as §1

CP262 = test system: CP262
Procedure, shortened: as §1

CP266 = test system: CP266
Procedure, shortened: as §1

CP268 = test system: CP268
Procedure, shortened: as §1

CP269 = test system: CP269
Procedure, shortened: as §1

CP286 = test system: CP286
Procedure, shortened: as §1

CP291 = test system: CP291
Procedure, shortened: as §1

CP305 = test system: CP305
Procedure, shortened: as §1

CP325 = test system: CP325
Procedure, shortened: as §1

CP335 = test system: CP335
Procedure, shortened: as §1

DIV14 = test system: DIV14
Procedure, shortened: as §1

CP260 = test system: CP260
Procedure, shortened: as §1
Potency means the concentration at half of the fitted maximal effect.

| Compound | Potency (CP247) | Potency (CP250) | Potency (CP252) | Potency (CP265) | Potency (CP297) | Potency (CP315) | Potency (CP329) | Potency (DFO2036) | Potency (CP256) | Potency (CP262) | Potency (CP266) | Potency (CP268) | Potency (CP269) | Potency (CP286) | Potency (CP291) | Potency (CP305) | Potency (CP325) | Potency (CP335) | Potency (DIV14) | Potency (CP260) |
| --- | --- | --- | --- | --- | --- | --- | --- | --- | --- | --- | --- | --- | --- | --- | --- | --- | --- | --- | --- | --- |
| C[N+]1(C)CCC(=C(c2ccccc2)c2ccccc2)CC1 | inactive | inactive | inactive | inactive | inactive | inactive | inactive | inactive |  |  |  |  |  |  |  |  |  |  |  |  |
| CCc1ccc(C(=O)C(C)CN2CCCCC2)cc1 (configuration not stated) | inactive | inactive | inactive | inactive | inactive | inactive | inactive | inactive | inactive | inactive | inactive | inactive | inactive | inactive | inactive | inactive | inactive | inactive | inactive |  |
| NC(N)=NN=C(/C=C/c1ccc([N+](=O)[O-])o1)/C=C/c1ccc([N+](=O)[O-])o1 | 7.08 µM (active) | 11.2 µM (active) |  |  |  |  |  | 11.2 µM (active) |  | inactive |  |  |  | 2.24 µM (active) |  |  |  | 4.78 µM (active) | 7.57 µM (active) | 3.55 µM (active) |
| NC1CCN(c2nc3c(cc2F)c(=O)c(C(=O)O)cn3-c2ccc(F)cc2F)C1 (configuration not stated) | inactive | inactive |  |  |  | inactive |  |  |  |  |  |  |  |  |  |  |  |  | inactive |  |
| O=C(O)c1ccc(S(=O)(=O)N(Cl)Cl)cc1 | inactive | inactive | inactive | inactive | inactive | inactive | inactive | inactive | inactive |  | inactive | inactive | inactive | inactive | inactive | inactive | inactive | inactive | inactive | inactive |
| CC(C)[N+](C)(C)CC(O)COc1cccc2ccccc12 (configuration not stated) | inactive |  | inactive | inactive |  |  | inactive |  |  | inactive |  | inactive |  |  |  |  |  | 9.53 µM (active) | inactive |  |
| CN1CCN(C2=Nc3ccccc3Sc3ccc(Cl)cc32)CC1 | inactive | inactive | inactive |  |  | inactive | inactive | inactive | inactive |  | inactive | inactive |  |  |  | inactive | inactive |  |  |  |
| COc1ccc(C(=O)c2ccccc2)c(O)c1 | inactive |  | inactive |  | inactive | inactive | inactive | inactive | inactive | inactive | inactive | inactive | inactive | inactive | inactive |  | inactive |  |  |  |
| CC(C)NCC(O)c1ccc2ccccc2c1 (configuration not stated) | 7.94 µM (active) |  | 11.2 µM (active) | 10 µM (active) |  |  | inactive |  |  |  | inactive |  |  | 11.2 µM (active) |  |  |  | 12 µM (active) | 6.75 µM (active) | 6.31 µM (active) |
| O=C(c1ccc(F)cc1)C1CCN(CCn2c(=S)[nH]c3ccccc3c2=O)CC1 | 4.47 µM (active) | 10 µM (active) | 6.31 µM (active) | 7.94 µM (active) | 6.75 µM (active) | 15.1 µM (active) | 6.75 µM (active) | 5.62 µM (active) | 8.91 µM (active) |  | 7.57 µM (active) | 6.01 µM (active) | 6.75 µM (active) | 3.98 µM (active) | 6.75 µM (active) | 6.75 µM (active) | 7.57 µM (active) |  |  | 3.16 µM (active) |
| CN(C)CCC[C@@]1(c2ccc(F)cc2)OCc2cc(C#N)ccc21 | inactive | inactive | inactive | inactive |  |  | inactive | inactive |  | inactive | inactive | inactive |  | inactive | inactive | inactive | inactive | inactive | inactive | inactive |
| NCc1ccccc1Sc1ccccc1CO | inactive | inactive | inactive | inactive |  | inactive | inactive | inactive |  |  | inactive |  | inactive | inactive | inactive | inactive | inactive |  | 13.5 µM (active) | inactive |
| Cc1cccc(C)c1NC(=O)CN1CCCC1 | inactive |  | inactive | inactive | inactive | inactive | inactive | inactive | inactive | inactive |  | inactive | inactive | inactive | inactive | inactive | inactive | inactive | inactive | inactive |
| CN(C)C(=O)Nc1ccc(Cl)c(Cl)c1 | 4.47 µM (active) | inactive |  | inactive |  |  |  | inactive |  | inactive |  | inactive |  | inactive | inactive |  | inactive |  | 3.01 µM (active) |  |
| COc1cc(C(=O)N2CCCCCCC2)cc(OC)c1OC | inactive |  | inactive | inactive | inactive | inactive | inactive | inactive | inactive | inactive | inactive | inactive | inactive | inactive | inactive | inactive | inactive | inactive | inactive | inactive |
| O=C(Oc1cccc2cccnc12)c1ccccc1 | inactive | inactive | inactive | inactive | inactive |  | inactive | inactive | inactive | inactive | inactive | inactive | inactive | inactive | inactive | inactive |  | inactive | inactive |  |

| Compound | Potency (CP247) | Potency (CP250) | Potency (CP252) | Potency (CP265) | Potency (CP297) | Potency (CP315) | Potency (CP329) | Potency (DFO2036) | Potency (CP256) | Potency (CP262) | Potency (CP266) | Potency (CP268) | Potency (CP269) | Potency (CP286) | Potency (CP291) | Potency (CP305) | Potency (CP325) | Potency (CP335) | Potency (DIV14) | Potency (CP260) |
| --- | --- | --- | --- | --- | --- | --- | --- | --- | --- | --- | --- | --- | --- | --- | --- | --- | --- | --- | --- | --- |
| CC(=O)NCCCCCC(=O)O | inactive |  | inactive | inactive | inactive | inactive | inactive | inactive | inactive | inactive | inactive | inactive | inactive | inactive | inactive | inactive | inactive | inactive | inactive | inactive |
| CCCc1ncc(C[n+]2ccccc2C)c(N)n1 | inactive | inactive | inactive | inactive | inactive | inactive | inactive | inactive | inactive |  | inactive | inactive | inactive | inactive | inactive | inactive | inactive |  | inactive | inactive |
| Oc1c(Cl)cc(Cl)c(Cl)c1Cc1c(O)c(Cl)cc(Cl)c1Cl | 8.91 µM (active) |  | 8.91 µM (active) |  |  | 6.75 µM (active) | 13.5 µM (active) |  | inactive |  |  |  |  |  |  |  |  |  | 10.7 µM (active) |  |
| CN1CCN(c2cc3c(cc2F)c(=O)c(C(=O)O)cn3-c2ccc(F)cc2)CC1 | inactive | inactive | inactive | inactive | inactive | inactive | inactive |  | inactive |  |  |  | inactive |  |  |  | inactive |  | inactive |  |
| Cc1ccc2c(Br)cc(Br)c(O)c2n1 | 11.2 µM (active) |  |  |  |  | 12 µM (active) | 15.1 µM (active) | 10 µM (active) |  | inactive |  |  |  |  |  |  |  |  |  |  |
| FC1(F)C(F)(F)C(F)(F)C2(F)C(F)(F)C(F)(F)C(F)(F)C(F)(F)C2(F)C1(F)F (configuration not stated) | inactive | inactive | inactive | inactive | inactive | inactive | inactive | inactive | inactive | inactive | inactive | inactive | inactive | inactive | inactive | inactive | inactive | inactive | inactive |  |
| NC(N)=NCc1cccc(I)c1 | inactive | inactive | inactive | inactive |  | inactive | inactive | inactive | inactive |  | inactive | inactive | inactive | inactive | inactive | inactive | inactive |  | inactive |  |
| O=[N+]([O-])c1cccc(S(=O)(=O)NCCNS(=O)(=O)c2cccc([N+](=O)[O-])c2)c1 | inactive | inactive | inactive | inactive | inactive | inactive | inactive | inactive | inactive |  | inactive |  |  |  | inactive |  | inactive |  |  |  |
| O=C1C(=O)c2ccccc2C(O)=C1C1CCC(c2ccc(Cl)cc2)CC1 (configuration not stated) | 0.0022 µM (active) | 0.0028 µM (active) | 0.0032 µM (active) | 0.0006 µM (active) |  | 0.0057 µM (active) |  | 0.0032 µM (active) | 0.0016 µM (active) |  | 0.0064 µM (active) | 0.0057 µM (active) | 0.0051 µM (active) | 0.0011 µM (active) | 0.0064 µM (active) | 0.0051 µM (active) | 0.0064 µM (active) | 0.0032 µM (active) | 0.0064 µM (active) | 0.0008 µM (active) |
| O=C(O)CCc1nc2ccccc2[nH]1 | inactive |  |  | inactive |  |  |  |  | inactive |  |  |  |  |  |  |  |  |  |  |  |
| Cc1ncc(CO)c(C=O)c1O | inactive | inactive | inactive | inactive |  |  |  | inactive | inactive |  |  |  |  | inactive |  |  |  | inactive |  | inactive |
| Cc1ccc(O)c([C@H](CCN(C(C)C)C(C)C)c2ccccc2)c1 | 6.31 µM (active) | 11.2 µM (active) | 6.31 µM (active) | 7.08 µM (active) |  | 16.9 µM (active) | 13.5 µM (active) | 5.01 µM (active) | 7.94 µM (active) |  |  | 8.49 µM (active) | 7.57 µM (active) | 3.98 µM (active) | 9.53 µM (active) | 7.57 µM (active) | 10.7 µM (active) | 5.36 µM (active) | 1.35 µM (active) | 5.01 µM (active) |
| CCOC(=O)c1c(N)sc2c1CCN(Cc1ccccc1)C2 | 3.98 µM (active) | 5.01 µM (active) | 7.94 µM (active) |  | 7.57 µM (active) | 6.75 µM (active) | 4.78 µM (active) | 7.08 µM (active) | 5.01 µM (active) |  | 12 µM (active) | 7.57 µM (active) | 6.01 µM (active) | 5.62 µM (active) | 8.49 µM (active) | 6.01 µM (active) | 4.78 µM (active) | 4.26 µM (active) | 2.69 µM (active) | 6.31 µM (active) |
| Cc1cc(CC(=O)O)c(C)n1-c1ccc(Cl)cc1 | inactive | inactive |  | inactive |  | inactive | inactive | inactive | inactive | inactive | inactive | inactive | inactive | inactive | inactive | inactive | inactive |  |  | inactive |
| Oc1ccc(Cl)cc1Cc1cc(Cl)ccc1O | 11.2 µM (active) | inactive | 12.6 µM (active) |  | inactive | inactive | inactive | inactive |  | inactive | inactive | inactive | inactive | inactive |  | inactive |  | inactive |  |  |
